Targets with a hit are over-represented here; the source holds about 8,800 in all. About 0.5% of all pairs of compound and target were hits. A number with no mark means an inactive call.
Columns and labels:
Test in all cases: log2 fold change, soluble protein after heating vs DMSO (PISA); higher = thermal stabilisation; K562 lysate, 10 uM; active = over 0.2 and 3.5 SD of the protein, either way, in both replicates (recomputed)
vemurafenib = compound: CCCS(=O)(=O)Nc1ccc(F)c(C(=O)c2c[nH]c3ncc(-c4ccc(Cl)cc4)cc23)c1F [vemurafenib]
Summary of the method: (§1)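 Pellets of K562 cells were dounce-homogenised in PBS pH 7.4 with 1 mM MgCl2, and the crude extract was held at 1 mg/mL protein for a 30 min treatment with 10 μM compound. Aliquots were heated for 3 min over 48°C-58°C and pooled before NP-40 was added to 0.5% at 4°C. The supernatant from 21,000xg for 90 min was quantified by TMTpro 16plex LC-MS/MS with channel sums equalised. Values are reported from duplicates as log-two fold change in thermal stability relative to solvent controls.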

[1] = compound: CCCS(=O)(=O)Nc1ccc(F)c(C(=O)c2c[nH]c3ncc(Cl)cc23)c1F
Summary of the method: as §1

barasertib = compound: CCN(CCCOc1ccc2c(Nc3cc(CC(=O)Nc4cccc(F)c4)[nH]n3)ncnc2c1)CCOP(=O)(O)O [barasertib]
Summary of the method: as §1

[2] = compound: CC[C@@H]1C(=O)N(C)c2cnc(Nc3ccc(C(=O)NC4CCN(C)CC4)cc3OC)nc2N1C1CCCC1
Summary of the method: as §1

volasertib = compound: CC[C@@H]1C(=O)N(C)c2cnc(Nc3ccc(C(=O)N[C@H]4CC[C@H](N5CCN(CC6CC6)CC5)CC4)cc3OC)nc2N1C(C)C [volasertib]
Summary of the method: as §1

[3] = compound: CCn1c(C(=O)N(C2CC2)C2CC2)cc2c3c(ncn3C)c(Nc3cc(C)n(C)n3)nc21
Summary of the method: as §1

[4] = compound: CCn1cc(-c2ccnc3[nH]c(-c4cccc(CN(C)C)c4)cc23)c(-c2ccc(NC(=O)N(C)C)cc2)n1
Summary of the method: as §1

[5] = compound: CN1CCC(CNc2ccc3ncc(-c4cccc(OC(F)(F)F)c4)n3n2)CC1
Summary of the method: as §1

saracatinib = compound: CN1CCN(CCOc2cc(OC3CCOCC3)c3c(Nc4c(Cl)ccc5c4OCO5)ncnc3c2)CC1 [saracatinib]
Summary of the method: as §1

sotrastaurin = compound: CN1CCN(c2nc(C3=C(c4c[nH]c5ccccc45)C(=O)NC3=O)c3ccccc3n2)CC1 [sotrastaurin]
Summary of the method: as §1

alvocidib = compound: CN1CC[C@H](c2c(O)cc(O)c3c(=O)cc(-c4ccccc4Cl)oc23)[C@H](O)C1 [alvocidib]
Summary of the method: as §1

Tubastatin A = compound: CN1CCc2c(c3ccccc3n2Cc2ccc(C(=O)NO)cc2)C1 [Tubastatin A]
Summary of the method: as §1

[6] = compound: CNC(=O)C1=CC=CC=C1NC2=NC(=NC=C2Cl)NC3=C(C=C(C=C3)N4CCOCC4)OC
Summary of the method: as §1

defactinib = compound: CNC(=O)c1ccc(Nc2ncc(C(F)(F)F)c(NCc3nccnc3N(C)S(C)(=O)=O)n2)cc1 [defactinib]
Summary of the method: as §1

[7] = compound: CNc1nc(-c2ccc3c(N)n[nH]c3c2)cc(N2C[C@@H](C(=O)NC3CCCCC3)CC[C@H]2C)n1
Summary of the method: as §1

encorafenib = compound: COC(=O)N[C@@H](C)CNc1nccc(-c2cn(C(C)C)nc2-c2cc(Cl)cc(NS(C)(=O)=O)c2F)n1 [encorafenib]
Summary of the method: as §1

[8] = compound: COC(=O)[C@H](CCSC)NC(=O)C1=C(C=C(C=C1)NC[C@H](CS)N)C2=CC=CC=C2
Summary of the method: as §1

alisertib = compound: COc1cc(Nc2ncc3c(n2)-c2ccc(Cl)cc2C(c2c(F)cccc2OC)=NC3)ccc1C(=O)O [alisertib]
Summary of the method: as §1

[9] = compound: COc1cc2nc(-c3cc(F)ccc3O)nc(N[C@@H]3CNC[C@H]3C(C)(C)O)c2cc1OC
Summary of the method: as §1

gefitinib = compound: COc1cc2ncnc(Nc3ccc(F)c(Cl)c3)c2cc1OCCCN1CCOCC1 [gefitinib]
Summary of the method: as §1

UniProt Q14191, sequence (Q14191 whole entry, looked up): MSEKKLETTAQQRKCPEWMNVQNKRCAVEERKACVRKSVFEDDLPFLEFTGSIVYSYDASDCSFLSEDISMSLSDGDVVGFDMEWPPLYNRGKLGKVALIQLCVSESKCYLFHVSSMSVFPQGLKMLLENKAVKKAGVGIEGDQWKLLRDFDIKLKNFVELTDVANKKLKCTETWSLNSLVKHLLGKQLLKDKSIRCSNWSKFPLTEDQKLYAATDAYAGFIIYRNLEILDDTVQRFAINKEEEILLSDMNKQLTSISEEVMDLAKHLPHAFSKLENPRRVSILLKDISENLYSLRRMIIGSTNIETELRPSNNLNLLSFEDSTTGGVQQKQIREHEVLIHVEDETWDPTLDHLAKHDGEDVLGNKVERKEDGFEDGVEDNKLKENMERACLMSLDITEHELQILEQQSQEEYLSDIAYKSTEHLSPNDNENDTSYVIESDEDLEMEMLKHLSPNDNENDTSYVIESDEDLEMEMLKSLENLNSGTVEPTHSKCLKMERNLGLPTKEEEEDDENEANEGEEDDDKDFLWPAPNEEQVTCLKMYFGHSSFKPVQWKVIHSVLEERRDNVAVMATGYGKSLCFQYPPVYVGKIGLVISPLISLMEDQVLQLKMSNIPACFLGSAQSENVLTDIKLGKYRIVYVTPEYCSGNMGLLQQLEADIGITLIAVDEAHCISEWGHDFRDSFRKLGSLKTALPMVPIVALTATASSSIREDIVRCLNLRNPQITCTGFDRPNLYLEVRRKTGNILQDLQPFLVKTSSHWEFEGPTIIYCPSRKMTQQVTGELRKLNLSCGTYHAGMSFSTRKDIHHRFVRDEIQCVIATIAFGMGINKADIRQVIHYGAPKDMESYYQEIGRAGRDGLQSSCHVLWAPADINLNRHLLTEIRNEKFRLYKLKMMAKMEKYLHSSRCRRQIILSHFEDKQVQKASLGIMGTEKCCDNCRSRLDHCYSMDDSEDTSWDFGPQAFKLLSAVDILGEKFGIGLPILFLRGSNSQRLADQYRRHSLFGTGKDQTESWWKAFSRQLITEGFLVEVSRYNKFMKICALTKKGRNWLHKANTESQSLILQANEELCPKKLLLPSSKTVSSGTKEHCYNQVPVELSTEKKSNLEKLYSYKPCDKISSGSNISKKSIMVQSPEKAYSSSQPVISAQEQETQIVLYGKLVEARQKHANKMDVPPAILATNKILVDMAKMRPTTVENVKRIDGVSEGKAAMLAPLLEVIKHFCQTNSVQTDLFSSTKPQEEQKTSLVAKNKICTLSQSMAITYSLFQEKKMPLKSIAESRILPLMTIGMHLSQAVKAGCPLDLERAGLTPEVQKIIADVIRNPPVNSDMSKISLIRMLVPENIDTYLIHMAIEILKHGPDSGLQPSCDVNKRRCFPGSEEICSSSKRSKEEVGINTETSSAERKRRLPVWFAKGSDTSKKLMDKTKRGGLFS
UniProt O43149, sequence (O43149 whole entry, looked up): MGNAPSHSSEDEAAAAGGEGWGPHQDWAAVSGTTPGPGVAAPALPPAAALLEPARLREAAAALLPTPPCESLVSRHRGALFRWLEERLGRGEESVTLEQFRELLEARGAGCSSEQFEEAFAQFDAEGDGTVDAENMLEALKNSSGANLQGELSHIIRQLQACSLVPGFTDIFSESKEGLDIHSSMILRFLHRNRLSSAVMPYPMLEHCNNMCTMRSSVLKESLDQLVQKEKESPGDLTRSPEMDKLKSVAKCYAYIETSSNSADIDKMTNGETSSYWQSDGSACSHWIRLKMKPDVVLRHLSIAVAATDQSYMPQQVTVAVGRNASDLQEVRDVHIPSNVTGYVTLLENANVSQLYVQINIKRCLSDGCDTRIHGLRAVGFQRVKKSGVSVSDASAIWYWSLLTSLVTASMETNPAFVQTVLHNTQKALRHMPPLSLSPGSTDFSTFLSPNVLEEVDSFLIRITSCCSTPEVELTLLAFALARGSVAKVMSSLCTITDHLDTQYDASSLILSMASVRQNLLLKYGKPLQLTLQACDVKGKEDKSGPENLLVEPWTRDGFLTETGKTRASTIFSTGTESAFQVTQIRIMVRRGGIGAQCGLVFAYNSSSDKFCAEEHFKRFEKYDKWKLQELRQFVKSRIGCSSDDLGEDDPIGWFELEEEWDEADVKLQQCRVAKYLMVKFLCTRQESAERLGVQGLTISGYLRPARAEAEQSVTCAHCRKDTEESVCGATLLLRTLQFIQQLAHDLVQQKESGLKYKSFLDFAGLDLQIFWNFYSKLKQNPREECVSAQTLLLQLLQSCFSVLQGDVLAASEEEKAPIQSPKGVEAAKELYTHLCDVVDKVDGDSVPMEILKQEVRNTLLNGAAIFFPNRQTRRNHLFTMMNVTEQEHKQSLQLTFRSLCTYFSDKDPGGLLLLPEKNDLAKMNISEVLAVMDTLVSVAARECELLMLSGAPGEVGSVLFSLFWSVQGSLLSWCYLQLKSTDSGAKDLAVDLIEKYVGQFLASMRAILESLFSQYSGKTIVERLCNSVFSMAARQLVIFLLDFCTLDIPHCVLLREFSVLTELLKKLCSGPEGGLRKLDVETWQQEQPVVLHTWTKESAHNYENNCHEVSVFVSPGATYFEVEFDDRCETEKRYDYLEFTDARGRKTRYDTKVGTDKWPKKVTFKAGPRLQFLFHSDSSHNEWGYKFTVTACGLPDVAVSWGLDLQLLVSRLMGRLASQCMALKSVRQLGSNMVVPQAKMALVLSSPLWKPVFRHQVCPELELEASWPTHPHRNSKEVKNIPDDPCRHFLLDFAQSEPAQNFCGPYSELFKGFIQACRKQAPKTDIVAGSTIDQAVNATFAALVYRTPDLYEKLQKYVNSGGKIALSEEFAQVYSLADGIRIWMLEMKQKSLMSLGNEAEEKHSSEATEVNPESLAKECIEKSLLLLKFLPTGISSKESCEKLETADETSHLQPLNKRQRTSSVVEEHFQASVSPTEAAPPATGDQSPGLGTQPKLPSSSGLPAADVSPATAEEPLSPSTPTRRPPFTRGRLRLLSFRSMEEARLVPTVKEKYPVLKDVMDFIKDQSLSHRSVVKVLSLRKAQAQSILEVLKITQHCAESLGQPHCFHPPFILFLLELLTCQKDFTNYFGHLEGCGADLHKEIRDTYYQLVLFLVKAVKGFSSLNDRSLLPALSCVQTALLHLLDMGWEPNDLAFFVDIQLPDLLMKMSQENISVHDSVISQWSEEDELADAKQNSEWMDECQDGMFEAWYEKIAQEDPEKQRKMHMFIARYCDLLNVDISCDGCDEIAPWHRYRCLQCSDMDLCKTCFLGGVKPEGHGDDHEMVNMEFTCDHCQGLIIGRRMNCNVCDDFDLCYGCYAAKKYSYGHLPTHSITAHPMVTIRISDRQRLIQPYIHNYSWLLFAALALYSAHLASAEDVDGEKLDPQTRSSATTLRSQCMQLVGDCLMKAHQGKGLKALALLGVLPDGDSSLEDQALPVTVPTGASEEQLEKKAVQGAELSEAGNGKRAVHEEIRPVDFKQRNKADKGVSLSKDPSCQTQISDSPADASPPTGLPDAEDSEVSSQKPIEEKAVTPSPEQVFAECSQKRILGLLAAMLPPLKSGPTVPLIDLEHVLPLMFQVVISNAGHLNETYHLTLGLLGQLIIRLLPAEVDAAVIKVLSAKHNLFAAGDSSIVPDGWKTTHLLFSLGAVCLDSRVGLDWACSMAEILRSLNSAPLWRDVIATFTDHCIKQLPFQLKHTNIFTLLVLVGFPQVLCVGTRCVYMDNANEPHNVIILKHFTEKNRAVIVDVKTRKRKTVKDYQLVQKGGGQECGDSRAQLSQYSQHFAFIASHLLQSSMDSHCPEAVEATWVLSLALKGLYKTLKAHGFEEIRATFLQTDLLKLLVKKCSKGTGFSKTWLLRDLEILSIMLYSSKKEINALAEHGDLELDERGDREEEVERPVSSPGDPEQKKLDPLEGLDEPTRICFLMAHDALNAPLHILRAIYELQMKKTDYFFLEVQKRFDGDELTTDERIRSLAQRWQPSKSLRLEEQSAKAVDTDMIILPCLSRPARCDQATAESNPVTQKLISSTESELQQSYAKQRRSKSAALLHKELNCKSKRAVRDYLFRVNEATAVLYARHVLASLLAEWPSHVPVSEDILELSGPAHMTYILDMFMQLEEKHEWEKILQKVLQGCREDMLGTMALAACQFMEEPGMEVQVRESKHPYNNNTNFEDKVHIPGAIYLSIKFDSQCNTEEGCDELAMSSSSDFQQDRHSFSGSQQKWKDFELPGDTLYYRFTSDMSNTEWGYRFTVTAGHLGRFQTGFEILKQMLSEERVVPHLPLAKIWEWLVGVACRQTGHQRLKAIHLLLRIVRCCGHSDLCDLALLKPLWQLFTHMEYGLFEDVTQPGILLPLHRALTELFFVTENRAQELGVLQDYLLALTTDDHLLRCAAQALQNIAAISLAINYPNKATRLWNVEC
UniProt Q9NUE0, sequence (Q9NUE0 whole entry, looked up): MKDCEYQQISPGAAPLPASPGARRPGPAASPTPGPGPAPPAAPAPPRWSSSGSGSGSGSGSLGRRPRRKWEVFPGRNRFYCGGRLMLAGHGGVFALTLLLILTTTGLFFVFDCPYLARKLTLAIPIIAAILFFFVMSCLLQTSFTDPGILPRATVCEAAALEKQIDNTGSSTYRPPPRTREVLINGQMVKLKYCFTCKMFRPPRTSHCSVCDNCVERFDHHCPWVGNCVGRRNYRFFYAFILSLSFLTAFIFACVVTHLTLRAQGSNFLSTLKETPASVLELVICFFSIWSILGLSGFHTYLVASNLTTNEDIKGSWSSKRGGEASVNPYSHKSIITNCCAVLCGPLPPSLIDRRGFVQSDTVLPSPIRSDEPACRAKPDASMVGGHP
UniProt Q9BRT2, sequence (Q9BRT2 whole entry, looked up): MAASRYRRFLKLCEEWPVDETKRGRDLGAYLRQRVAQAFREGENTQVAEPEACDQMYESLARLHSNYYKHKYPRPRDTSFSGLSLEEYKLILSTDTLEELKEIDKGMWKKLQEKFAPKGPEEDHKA
UniProt O00258, sequence (O00258 whole entry, looked up): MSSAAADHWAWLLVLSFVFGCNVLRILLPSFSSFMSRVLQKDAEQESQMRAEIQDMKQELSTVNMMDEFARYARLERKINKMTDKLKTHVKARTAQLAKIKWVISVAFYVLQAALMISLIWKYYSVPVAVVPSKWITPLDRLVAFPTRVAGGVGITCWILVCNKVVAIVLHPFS

| Target | log2 fold change (vemurafenib) | log2 fold change [1] | log2 fold change (barasertib) | log2 fold change [2] | log2 fold change (volasertib) | log2 fold change [3] | log2 fold change [4] | log2 fold change [5] | log2 fold change (saracatinib) | log2 fold change (sotrastaurin) | log2 fold change (alvocidib) | log2 fold change (Tubastatin A) | log2 fold change [6] | log2 fold change (defactinib) | log2 fold change [7] | log2 fold change (encorafenib) | log2 fold change [8] | log2 fold change (alisertib) | log2 fold change [9] | log2 fold change (gefitinib) |
| --- | --- | --- | --- | --- | --- | --- | --- | --- | --- | --- | --- | --- | --- | --- | --- | --- | --- | --- | --- | --- |
| WDR24 (UniProt Q96S15) | 0.083 | -0.036 | 0.129 | -0.055 | -0.035 | 0.047 | -0.026 | 0.043 | 0.078 | 0.082 | -0.001 | -0.096 | -0.032 | 0.053 | -0.054 | 0.022 | 0.125 | -0.02 | 0.021 | -0.008 |
| WDR3 (UniProt Q9UNX4) | -0.01 | 0.011 | 0.042 | -0.063 | -0.043 | 0.01 | -0.024 | 0.019 | 0.002 | 0.062 | 0.008 | -0.099 | -0.013 | 0.031 | -0.048 | -0.008 | 0.046 | 0.03 | -0.007 | -0.01 |
| ZFPM1 (UniProt Q8IX07) | 0.088 | 0.007 | 0.031 | -0.017 | 0.02 | -0.042 | -0.001 | -0.021 | 0.014 | -0.009 | 0.014 | 0.024 | -0.022 | 0 | 0.007 | 0.072 | -0.009 | -0.011 | 0.018 | -0.006 |
| ZNF217 (UniProt O75362) | 0.043 | 0.019 | 0.047 | 0.099 | -0.021 | -0.028 | -0.021 | 0.076 | 0.013 | 0.052 | -0.144 | -0.076 | 0.009 | -0.045 | -0.004 | -0.06 | -0.037 | 0.032 | 0.219 | -0.013 |
| ZZEF1 (UniProt O43149) | -0.013 | 0.012 | 0.051 | -0.015 | -0.028 | -0.006 | -0.116 | 0.029 | 0.036 | 0.01 | 0.005 | -0.025 | 0.017 | -0.022 | 0.017 | 0.022 | 0.065 | -0.022 | 0.007 | 0.008 |
| ZDHHC18 (UniProt Q9NUE0) | 0.043 | 0.026 | 0.016 | -0.019 | -0.052 | -0.068 | -0.138 | 0.085 | 0.036 | 0.04 | -0.09 | -0.016 | 0.222 | 0.029 | -0.044 | -0.038 | 0.042 | -0.131 | -0.036 | -0.069 |
| USP48 isoform 8 (UniProt Q86UV5) | -0.002 | 0.036 | 0.002 | -0.013 | -0.043 | 0.007 | -0.011 | -0.032 | -0.004 | 0.031 | 0.006 | -0.119 | 0.019 | -0.012 | 0.011 | -0.003 | 0.14 | -0.016 | 0.003 | -0.018 |
| WDR36 (UniProt Q8NI36) | 0.014 | 0.018 | 0.011 | -0.058 | -0.022 | 0.034 | 0.012 | -0.076 | -0.015 | 0.044 | 0.021 | -0.102 | 0.028 | -0.018 | -0.062 | -0.025 | 0.134 | 0.008 | 0.004 | -0.03 |
| UQCC2 (UniProt Q9BRT2) | -0.074 | 0.005 | -0.039 | -0.013 | 0.039 | -0.039 | 0.287 (active) | -0.086 | -0.04 | -0.083 | 0.079 | 0.05 | -0.027 | 0 | 0.006 | 0.021 | -0.025 | 0.029 | 0.017 | -0.059 |
| WDR45 isoform 2 (UniProt Q9Y484) | -0.028 | 0.043 | 0.005 | 0.052 | 0 | 0.12 | -0.19 | 0.086 | 0.01 | 0.024 | -0.065 | -0.067 | -0.001 | 0.013 | -0.059 | -0.042 | -0.051 | 0.021 | -0.008 | 0.037 |
| VCPIP1 (UniProt Q96JH7) | 0.008 | -0.04 | 0.051 | -0.006 | -0.047 | 0.011 | -0.12 | 0.049 | -0.03 | 0.035 | -0.049 | -0.026 | -0.01 | 0.022 | 0.113 | 0.005 | 0.141 | 0.003 | -0.006 | -0.04 |
| USP10 isoform 2 (UniProt Q14694) | 0.021 | 0.013 | 0.002 | -0.005 | -0.039 | 0.013 | -0.079 | 0 | 0.005 | 0.008 | 0.006 | -0.118 | 0.015 | 0.017 | 0.021 | 0.019 | 0.04 | 0.012 | -0.009 | -0.018 |
| WRN (UniProt Q14191) | -0.032 | -0.065 | 0.026 | -0.032 | 0.007 | 0.053 | -0.052 | 0.022 | 0.008 | 0.031 | -0.029 | -0.071 | -0.007 | 0.023 | -0.025 | 0.016 | -0.013 | -0.037 | 0 | 0.047 |
| WRB (UniProt O00258) | 0.086 | 0.077 | 0.098 | -0.011 | 0.015 | -0.148 | -0.176 | 0.068 | -0.147 | 0.013 | -0.022 | 0.114 | 0.029 | -0.003 | 0.044 | -0.067 | 0.027 | -0.028 | 0.022 | 0.061 |
| VPS16 (UniProt Q9H269) | 0.038 | 0.009 | 0.007 | 0.063 | -0.04 | 0.028 | -0.049 | -0.015 | -0.017 | -0.002 | 0.032 | -0.082 | 0.002 | -0.006 | 0 | 0.049 | -0.069 | 0.031 | -0.004 | 0.013 |
| VPS37B (UniProt Q9H9H4) | -0.001 | 0.003 | -0.012 | 0.047 | -0.011 | 0.005 | -0.018 | 0.04 | 0.048 | 0.01 | 0.025 | -0.034 | -0.047 | 0.052 | 0.024 | -0.014 | -0.053 | -0.019 | -0.003 | -0.071 |

Reference: the supplement of paper PMC10849652
